MT1-MMP txn act: activates MT1-MMP transcription | AID 750 | HT1080 MT1-MMP promoter luciferase reporter, luminescence, overnight; hits give high values | 0.16% of 86,000 active | activation factor at 10 µM;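 active = activation factor of at least 2 for MT1-MMP transcription at 10 µM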
ERa SRC1 pot: ER-alpha (human) coactivator binding potentiation | P03372 | TR-FRET ERalpha-LBD/SRC-Cy5 coactivator binding, 2 h; 100 = basal binding, no effect | coactivator binding (% of control), % at 25.6 µM | 1.3% of 86,000 active | AID 639; in the data active = activity above about 200%;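 also: binding measured in presence of low estradiol as agonist stimulus; 0% = peptide alone without receptor and 100% = receptor with peptide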
ERa coact inh: ER-alpha (human) coactivator binding inhibition. 1.7% of 86,000 active. P03372. AID 629. TR-FRET ER-alpha LBD / SRC-1 peptide, estradiol-bound. inhibition, % at 25.6 µM; in the data active = inhibition above about 50%;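 also: 0% = receptor plus peptide control and 100% = peptide only without receptor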
ERb coact inh: blocks coactivator binding to human estrogen receptor beta | Q92731 | TR-FRET ER-beta LBD / SRC1-Cy5 peptide binding; receptor agonist-loaded with 1 µM estradiol | inhibition, % at 25.6 µM | 1.3% of 86,000 active;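 active = compounds whose percent inhibition of the receptor-coactivator binding signal exceeds about 50% in the single-dose screen, limit read from the data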;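 also: 0% = receptor plus peptide wells without compound and 100% = peptide-only wells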
Candida biofilm: kills Candida albicans biofilms. C. albicans biofilm + clotrimazole, Alamar Blue. inhibition, % at 6 µM. 0.14% of 85,000 active. AID 834;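 active = inhibition above 20%; inactive = inhibition below 20%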;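 also: preformed 24 hr biofilms exposed to compound for 48 hr; 0% = biofilm without compound and 100% = blank killed by clotrimazole plus chlorhexidine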
EphB4 ephrin blk: EphB4-ephrin-B2 interaction antagonism; EphB4 LBD / TNYL-RAW-Alexa532 peptide, fluorescence polarization; P54760; 0.15% of 97,000 active; inhibition, % at 7 µM; AID 720;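 active = inhibition above the screen-wide mean inhibition plus 3 SD, cut at about 15% in these data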;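 also: 0% = DMSO wells and 100% = excess unlabeled TNYL-RAW peptide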
Target sequence (P54760 whole entry, looked up, the tested form may be a part): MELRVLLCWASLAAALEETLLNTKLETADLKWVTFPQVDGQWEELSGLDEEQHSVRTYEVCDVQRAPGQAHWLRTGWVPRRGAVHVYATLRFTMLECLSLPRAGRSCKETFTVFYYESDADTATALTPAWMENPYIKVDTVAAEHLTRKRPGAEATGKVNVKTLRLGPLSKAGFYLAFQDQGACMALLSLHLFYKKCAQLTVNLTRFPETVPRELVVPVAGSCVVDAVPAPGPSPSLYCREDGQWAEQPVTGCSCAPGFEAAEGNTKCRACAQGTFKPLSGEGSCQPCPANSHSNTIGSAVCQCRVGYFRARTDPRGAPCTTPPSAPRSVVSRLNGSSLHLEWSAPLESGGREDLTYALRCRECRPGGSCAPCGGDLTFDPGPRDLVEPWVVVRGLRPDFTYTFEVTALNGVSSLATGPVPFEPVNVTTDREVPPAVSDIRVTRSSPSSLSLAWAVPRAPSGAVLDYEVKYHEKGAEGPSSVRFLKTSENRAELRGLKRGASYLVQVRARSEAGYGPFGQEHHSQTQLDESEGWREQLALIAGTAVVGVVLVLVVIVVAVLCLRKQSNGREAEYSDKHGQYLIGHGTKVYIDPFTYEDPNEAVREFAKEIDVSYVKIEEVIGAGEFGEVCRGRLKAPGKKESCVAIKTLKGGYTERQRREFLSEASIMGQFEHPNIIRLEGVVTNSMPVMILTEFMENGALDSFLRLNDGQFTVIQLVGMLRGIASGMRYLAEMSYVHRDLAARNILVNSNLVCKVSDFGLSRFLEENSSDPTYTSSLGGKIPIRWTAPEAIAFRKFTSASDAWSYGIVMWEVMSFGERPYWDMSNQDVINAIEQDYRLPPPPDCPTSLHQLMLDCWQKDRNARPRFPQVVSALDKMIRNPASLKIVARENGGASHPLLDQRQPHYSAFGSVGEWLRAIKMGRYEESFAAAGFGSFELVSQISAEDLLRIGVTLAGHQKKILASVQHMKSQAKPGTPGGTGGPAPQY
Numbers without * were called inactive; nt = no result shown; [ ] = another dose, or the depositor's remark. Compounds with a hit are over-represented: about 3.2% of the library has one in this group of screens.

SMILES	MT1-MMP txn act	ERa SRC1 pot	ERa coact inh	ERb coact inh	Candida biofilm	EphB4 ephrin blk
Cc1ccc(C(=O)NC(C)(COc2nonc2C)COc2nonc2C)cc1	1.1	101	17	7	6	-5
c1ccc(-n2ncc3c2ncn2nc(-c4ccco4)nc32)cc1	1	315*[fluorescence artefact?]	45	49	5	1
CC(=O)c1cccc(NC(=O)CN2C(=O)NC3(CCCCCCC3)C2=O)c1	1	69	57*	31	0	6
CNc1ccc(Br)cc(C(=O)/C=C/c2cccc(OC)c2OC)c1=O	1.7	73	42	55*[fluorescence artefact?]	6	2
CCOc1ccc(N(C)S(=O)(=O)c2ccc3[nH]cc(C(=O)NCC4CCCO4)c(=O)c3c2)cc1 (stereo not drawn)	1.1	105	14	28	-4	9
COc1nnc(-c2ccc(C(=O)N3C[C@@H]4C[C@H](C3)c3cccc(=O)n3C4)cc2)c2ccccc12	1.1	340*	29	16	9	nt
CCCCCSc1nc2c(cnn2-c2ccccc2)c(=O)[nH]1	1.2	283*[fluorescence artefact?]	45	44	3	-3
COc1ccc(OC)c(C(=O)CSc2nnc(-c3ccc(OC)c(OC)c3)o2)c1	1	329*	-10	27	5	-4
COc1cccc(N2CCN(c3ncccn3)CC2)c1	1.7	338*[fluorescence artefact?]	-2	-2	2	-3
CN(c1ccccc1C(=O)Nc1ccccc1C(=O)NCc1ccco1)S(C)(=O)=O	1.1	141	13	13	2	15*
Cc1nc(SCC(=O)Nc2ccccc2)c2oc3ccccc3c2n1	1.1	552*[fluorescence artefact?]	55*[fluorescence artefact?]	53*[fluorescence artefact?]	2	4
Cc1ccccc1-c1nc(CS(=O)(=O)CC(=O)N2CCc3ccccc32)c(C)o1	1.1	nt	nt	nt	nt	4
COc1ccc(-c2ccc(=O)n(CC(=O)NCc3ccco3)n2)cc1	1	106	10	9	0	-1
Cc1cc(Cl)c(S(=O)(=O)Nc2ccc3c(c2)OCO3)cc1OCC(N)=O	0.9	86	50*	51*	6	-5
O=C(Nc1ccc(C#Cc2ccccc2)cc1)C1CC1	nt	nt	nt	nt	nt	1
Cc1[nH]c2c(Br)cccc2c1[C@H]1[C@@H](CC#N)C1(C)C	1.1	109	-3	21	-4	0
O=C(NCC1CCC(C(=O)O)CC1)c1cccnc1 (stereo not drawn)	1.2	116	-2	-3	-5	-8
COc1ccc(C)cc1NC(=O)c1cc2c(CO)cnc(C)c2oc1=N	1.2	239*[fluorescence artefact?]	-28	14	0	nt
CCOC(=O)CSc1ncnc2c1sc1nc(N3CCOCC3)c3c(c12)CCCC3	1.1	165	41	45	0	10
C=CCNc1nc(N2CCOCC2)nc(N2CCOCC2)n1	1.3	91	12	12	0	4
CC(=O)c1c(C)nc(-c2ccc(Cl)cc2)nc1NC(=O)C(C)C	1.4	102	5	-2	4	-8
COCCNC(=O)[C@H](C)/C=C(\I)C(NC(=O)OCc1ccccc1)c1ccc(C(=O)OC)cc1 (stereo partly drawn)	1.1	nt	nt	nt	nt	nt
COc1ccc2[nH]c3nc(SC(C)C)nnc3c2c1	0.2	96	20	18	0	-1
COC(=O)CSc1ncnc2c1sc1nc(N3CCOCC3)c3c(c12)CCCC3	1	391*[fluorescence artefact?]	12	36	1	5
O=C(NCCc1ccccc1)C1CCN(S(=O)(=O)N2CCCC2)CC1	1.2	113	0	4	-4	nt
SMILES	MT1-MMP txn act	ERa SRC1 pot	ERa coact inh	ERb coact inh	Candida biofilm	EphB4 ephrin blk
O=C(CN1C(=O)COc2ccccc21)N(Cc1ccc2c(c1)OCO2)CC1CCCO1 (stereo not drawn)	1.2	110	3	9	3	-8
O=C(Cn1cnc2ccc(Cl)cc2c1=O)c1cccs1	nt	nt	nt	nt	nt	10
CCNc1ccc(Br)cc(C(=O)/C=C/c2ccccc2Cl)c1=O	1.1	94	80*	74*[fluorescence artefact?]	4	0
CCOC(=O)CSc1nc2ccccc2c(=O)n1Cc1ccco1	1.1	96	-3	15	5	nt
Cc1c(N2C(=O)c3ccc(Br)cc3C2=O)c(=O)n(-c2ccccc2)n1C	1.1	91	-10	-6	-3	4
S=c1[nH]nc(-c2cc(-c3ccco3)[nH]n2)n1-c1ccccc1	1	59	-6	-14	-1	1
COC(=O)CSC1=C(C#N)C(c2ccc(C)cc2)C2=C(CCCC2=O)N1 (stereo not drawn)	1	100	-1	-8	4	16*
CCCCOC(=O)C1C2C=C[C@]3(CN(CCCOC)C(=O)[C@H]13)O2 (stereo partly drawn)	1.2	106	-1	-8	-1	5
Cc1ccc(S(=O)(=O)N(CCC(=O)O)Cc2ccc(Cl)cc2)cc1	1.1	128	2	5	3	1
COc1ccc(NC(=O)c2ocnc2C)cc1OC	1.2	111	-5	-6	6	-7
C=CCNC(=O)C(=O)c1cccn1-c1ccsc1C(=O)OC	1.1	117	7	1	1	0
O=C1c2ccccc2C(=O)N1Cc1nn2c(-c3ccc(Cl)cc3)nnc2s1	1.3	383*[fluorescence artefact?]	46	26	4	nt
CC(C)c1ccc(-c2c(C#N)c(N)nc(SCC(=O)N3CCCCC3)c2C#N)cc1	1	186	50*[fluorescence artefact?]	43	-2	6
COC(=O)c1ccccc1NC(=O)C12CC3CC(C1)CC(n1cnc(Cl)n1)(C3)C2	1.1	93	-3	-4	6	3
O=C(c1cc2ccccc2oc1=O)N(Cc1ccco1)Cc1cccs1	1.1	537*	-9	-6	3	2
Cc1cc(C)c(S(=O)(=O)NCc2cn3c(C)csc3n2)cc1C	1.1	nt	nt	nt	nt	19*
CC(=O)Oc1cccc(/C=c2\sc3nc(-c4ccco4)nn3c2=O)c1	1.4	88	19	20	3	-1
CCCn1c(=O)c2ccccc2n2c(SCC(=O)Nc3cc(C)on3)nnc12	1.1	93	7	100*[fluorescence artefact?]	3	nt
O=C(Nc1ccccc1N1CCOCC1)c1ccc2c(c1)C(=O)N(Cc1ccncc1)C2=O	1.1	15	63*[fluorescence artefact?]	39	1	3
Cn1c(SCC(=O)Nc2ccccc2F)nnc1-c1cc2ccccc2o1	1.1	597*[fluorescence artefact?]	-40	6	4	-1
CCOc1cccc2cc(C(=O)NCc3cccnc3)c(=O)oc12	1.1	174	4	-1	9	0
CCOC(=O)CSc1nnc(-c2ccccc2NC(=O)c2ccccc2)o1	1.2	125	-3	2	-4	-1
Cc1ccc(N=Cc2ccc(O)cc2O)cc1F	1	nt	nt	nt	nt	-3
COCCNS(=O)(=O)c1ccc2c(c1)C(=O)c1cc(S(=O)(=O)NCCOC)ccc1-2	nt	78	-1	55*[fluorescence artefact?]	0	6
Cc1cccc(NC(=O)c2c(O)c3cccc4c3n(c2=O)CC4)c1	1.8	217*[fluorescence artefact?]	34	28	11	5
